Assay outcomes from PubChem BioAssay.
Rows were chosen to be rich in hits. Some 3.4% of all compounds tested hit in one or more screens of this group.
JMJD2E inh: JMJD2E (human) inhibition; B2RXH2; JMJD2E catalytic domain, FDH-coupled NADH fluorescence (FDH is formaldehyde dehydrogenase); Potency, µM (doses to about 57.1 µM), actives largely listed as inhibitors; hit rate 1.6% among 230,000; active = well fitted inhibition curve with a large enough effect, not every such curve was filed as active; inconclusive = small, poorly fitted or top-dose-only effect, or another doubt; inactive = no such curve, though single readings can be large or run the other way; also: nearly all actives have a fitted effect of over 50% in size
Target sequence (B2RXH2 1-337 limits assumed): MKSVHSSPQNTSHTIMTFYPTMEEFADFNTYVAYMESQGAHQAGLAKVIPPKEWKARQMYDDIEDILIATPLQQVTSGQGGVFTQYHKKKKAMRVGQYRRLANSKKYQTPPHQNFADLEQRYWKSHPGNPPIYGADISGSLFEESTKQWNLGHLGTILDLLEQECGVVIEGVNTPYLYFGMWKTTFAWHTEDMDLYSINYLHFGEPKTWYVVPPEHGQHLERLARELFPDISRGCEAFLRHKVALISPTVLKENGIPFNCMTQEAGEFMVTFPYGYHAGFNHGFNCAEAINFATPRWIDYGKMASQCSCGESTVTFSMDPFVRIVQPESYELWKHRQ
Tau fibril ThT: inhibitors of human tau fibril formation, thioflavin T binding; P10636; recombinant tau K18 P301L, heparin-induced fibrillization, ThT fluorescence; Potency, µM (series often up to 57.4 µM), most hits filed as inhibitors; hit rate 2.1% among 270,000; AID 1460; also: nearly all actives have a fitted effect of over 55% in size
Target sequence (P10636 561-689 P618L limits assumed): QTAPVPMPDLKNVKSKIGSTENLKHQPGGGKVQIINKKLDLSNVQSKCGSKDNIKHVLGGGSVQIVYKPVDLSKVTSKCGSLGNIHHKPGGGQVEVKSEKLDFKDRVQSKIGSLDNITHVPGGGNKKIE
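Aggregation was driven by heparin (20 uM final) acting on recombinant tau […] bearing P301L in 100 mM sodium acetate pH 7; fibrils were detected with Thioflavin T.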
Tau fluor cs: counter-screen for tau fibril formation inhibitors | tau K18 P301L (four-repeat tau fragment) Alexa594 fluorescence, heparin fibrillization | Potency, µM (highest dose often 57.7 µM) | hit rate 0.93% among 280,000 | AID 1463; also: nearly all actives have a fitted effect of over 55% in size
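Human K18 P301L tau (15 uM unlabeled plus 0.24 uM Alexa 594-labeled, final) in 100 mM sodium acetate pH 7 was mixed with compound and 20 uM heparin and incubated 6 hr at 37 C.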
RGS12 GoLoco inh: blocks human Gai1 binding to RGS12 GoLoco peptide, red readout | P63096 | Gai1:RGS12 GoLoco peptide FP, rhodamine, 10 min | Potency, µM (doses to about 61.6 µM), hits mostly inhibitors | hit rate 0.44% among 230,000; active = well fitted inhibition curve with a large enough effect, not every such curve was filed as active; inactive = no such curve, though single readings can be large or run the other way; also: nearly all actives have a fitted effect of over 30% in size
Tau fibril FP: inhibitors of human tau fibril formation. P10636. K18 P301L tau heparin fibrillization, Alexa594 FP, 6 h. Potency, µM (top dose mostly 57.7 µM), hits mostly inhibitors. hit rate 0.39% among 280,000. AID 1468; also: nearly all actives have a fitted effect of over 55% in size
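Recombinant K18 P301L […], labeled with Alexa 594 at 0.24 uM over 15 uM unlabeled; heparin inducer 20 uM final; 37 C, 6 hr; FP endpoint.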
Of the large screens only hits and unclear results are named; the others gave an inactive call; ! = not active in a repeat; [ ] = dose if it differs, or a comment. Unless noted, calls follow the shape of the dose curve; as a rule, active = well fitted curve in the direction sought with a large enough effect; inconclusive = small, poorly fitted or top-dose-only effect, or another doubt; inactive = no such curve, though single readings can be large; an effect the other way counts as inactive or inconclusive.

O=C(Nc1cccc(-c2csc(-c3ccccc3)n2)c1)c1cccs1	JMJD2E inh inconclusive, Tau fibril ThT inconclusive, Tau fluor cs inconclusive, Tau fibril FP 14µM
O=C(CCC(=O)Nc1ccc(F)cc1)N/N=C/c1ccc(O)cc1O	JMJD2E inh 25µM, Tau fibril ThT inconclusive
Nc1ccc2nc(CCc3ccccc3)[nH]c2c1	Tau fibril ThT inconclusive
CCCCCCCCC[n+]1cccc2c3ccccc3ccc21	JMJD2E inh inconclusive
COc1ccc(NS(=O)(=O)c2ccc3nc(COc4cccc5ccccc45)[nH]c3c2)cc1	Tau fluor cs 10µM[quencher], Tau fibril FP 22µM
Cc1nc(C)c(-c2csc(Nc3cccc(O)c3)n2)s1	JMJD2E inh inconclusive, Tau fibril ThT 4.5µM, Tau fluor cs 18µM[quencher], Tau fibril FP inconclusive
Cc1ccccc1N=Nc1c(C)[nH]n(C(N)=S)c1=O	Tau fibril ThT 14µM
COc1ccc(-c2nc(SCC(=O)Nc3ccccc3)c(-c3ccc(F)cc3)[nH]2)cc1OC	Tau fibril ThT inconclusive, Tau fluor cs 7.1µM[quencher], Tau fibril FP inconclusive (no result: JMJD2E inh, RGS12 GoLoco inh)
COc1cccc(CCNc2ncnc3c2nnn3C)c1	none (no result: JMJD2E inh, RGS12 GoLoco inh)
CCOC(=O)NC(=O)COC(=O)c1ccc(O)cc1	none
COc1ccc(/C=N/NC(=O)c2cc(-c3cccn3C)n[nH]2)cc1OC	Tau fibril ThT inconclusive
CSc1nsc(/C=C/Nc2ccc(Cl)cc2)c1C#N	Tau fibril ThT 16µM, Tau fluor cs inconclusive
Cc1ccc2c(CC(=O)Nc3cccc(C(F)(F)F)c3)coc2c1	Tau fluor cs inconclusive, Tau fibril FP 25µM (no result: JMJD2E inh, RGS12 GoLoco inh)
O=C(Nc1ccc(N2CCOCC2)cc1)c1cc2ccccc2o1	JMJD2E inh inconclusive, Tau fibril ThT 5.6µM
CNc1sc(C(=O)c2ccc(F)cc2)c(N)c1-c1nc2ccccc2s1	Tau fibril ThT 16µM, Tau fluor cs inconclusive
O=C(Nc1ccc(CN2CCOCC2)cc1)c1cc2ccccc2o1	none
Cc1ccc(S(=O)(=O)Nc2nc(C)c(NC(=O)OCCCl)s2)cc1	none
Cc1cccc(-c2noc(-c3ccccc3OCC(=O)Nc3ccccc3[N+](=O)[O-])n2)c1	none (no result: JMJD2E inh, RGS12 GoLoco inh)
COc1ccc(-c2cc(OC(=O)c3cccc(C)c3)c3c(C)oc(C)c3c(=O)c2)cc1	Tau fibril ThT inconclusive (no result: JMJD2E inh, RGS12 GoLoco inh)
O=C(Nc1cccc(-c2csc(Nc3ccc(Cl)cc3)n2)c1)c1ccccc1	Tau fibril ThT 14µM, Tau fluor cs 14µM[quencher]
CCOc1ccc2nc(Cl)c(C3CC(c4ccco4)=NN3S(=O)(=O)c3ccccc3)cc2c1 (stereo not drawn)	JMJD2E inh inconclusive
O=C(Nc1ccc(N2CCN(c3ccc(O)cc3)CC2)cc1)Oc1ccccc1	JMJD2E inh inconclusive, Tau fibril ThT 5µM, Tau fluor cs 7.9µM[quencher]
CCOc1cccc(/C=N/NC(=O)c2cc(-c3cccn3C)n[nH]2)c1O	JMJD2E inh 32µM, Tau fibril ThT inconclusive, Tau fluor cs inconclusive
O=C(N/N=C/c1c[nH]c2ccccc12)c1cc(-c2ccc3ccccc3c2)n[nH]1	none
COc1ccc(Sc2ccccc2CN(C)C)cc1OC	none
COc1ccccc1N1CCN(S(=O)(=O)c2c(C)sc3ncn(CC(=O)N(C)c4ccc(Cl)cc4)c(=O)c23)CC1	none (no result: JMJD2E inh, RGS12 GoLoco inh)
COc1cc(/C=C(\C#N)c2nc3ccccc3c(=O)[nH]2)cc(OC)c1OC	none (no result: JMJD2E inh, RGS12 GoLoco inh)
COc1ccc(S(=O)(=O)c2c(SC)nn(CC(=O)Nc3ccc(C)c(Cl)c3)c2N)cc1	Tau fluor cs inconclusive, Tau fibril FP 25µM (no result: JMJD2E inh, RGS12 GoLoco inh)
Cc1noc(/C=C/Nc2ccc(F)cc2F)c1[N+](=O)[O-]	Tau fibril ThT 3.2µM
Cc1nn(-c2ccccc2)c(N)c1N=Nc1ccccc1	Tau fibril ThT 8.9µM, Tau fluor cs inconclusive
Cc1cc(C)cc(-n2ccnc2SCC(=O)Nc2ccc3c(c2)OCO3)c1	Tau fibril ThT inconclusive (no result: JMJD2E inh, RGS12 GoLoco inh)
CCc1ccc(CN(Cc2cn[nH]c2-c2ccc(OC)cc2)C(=O)Nc2cc(Cl)ccc2OC)cc1	none (no result: JMJD2E inh, RGS12 GoLoco inh)
O=C1/C(=C/c2cccnc2)SC(=S)N1Nc1ccccc1	Tau fibril ThT 28µM, Tau fluor cs inconclusive, Tau fibril FP inconclusive
Cc1cccc(C2CN(C)CCc3c2cc(O)c(O)c3Cl)c1 (stereo not drawn)	JMJD2E inh 13µM, Tau fibril ThT inconclusive
